The list is not random: actives were taken first. Their share in the collection is about 2%.
Autophagy mod: autophagy modulators in MEF cells, primary screen, imaging, high-content, MEF GFP-LC3 | MEF GFP-LC3 puncta imaging; test concentration mostly 10 µM | calls only at 10 µM (by protocol) | actives 0.98% (n = 190,000);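 active means percentage of spot-positive cells more than 3 SD above its plate mean, without a fluorescence outlier flag or 80% toxicity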;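 further: spot-positive cell cutoff set from DMSO-treated cells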
PERK inhibitor: block of dimerizer-induced PERK translation repression, primary screen, PERK inhibitor project, CHO PERK-DD cells, SEAP luminescence, HTS | inhibition, % at 5.6 µM | Eukaryotic translation initiation factor 2-alpha kinase 3 (Homo sapiens), Q9NZJ5 | actives 0.17% (n = 220,000) | CHO PERK-DD fusion, SEAP luminescence translation reporter;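 active means inhibition above the mean inhibition of all tested compounds plus 3 SD, set separately per screening campaign, cut at about 2.9% in these data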;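 further: PERK kinase domain activated by AP20187 dimerizer at 100 nM; 0% = DMSO with dimerizer and 100% = rapamycin at 8.4 µM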
Target sequence (Q9NZJ5 whole entry, looked up, the tested form may be a part): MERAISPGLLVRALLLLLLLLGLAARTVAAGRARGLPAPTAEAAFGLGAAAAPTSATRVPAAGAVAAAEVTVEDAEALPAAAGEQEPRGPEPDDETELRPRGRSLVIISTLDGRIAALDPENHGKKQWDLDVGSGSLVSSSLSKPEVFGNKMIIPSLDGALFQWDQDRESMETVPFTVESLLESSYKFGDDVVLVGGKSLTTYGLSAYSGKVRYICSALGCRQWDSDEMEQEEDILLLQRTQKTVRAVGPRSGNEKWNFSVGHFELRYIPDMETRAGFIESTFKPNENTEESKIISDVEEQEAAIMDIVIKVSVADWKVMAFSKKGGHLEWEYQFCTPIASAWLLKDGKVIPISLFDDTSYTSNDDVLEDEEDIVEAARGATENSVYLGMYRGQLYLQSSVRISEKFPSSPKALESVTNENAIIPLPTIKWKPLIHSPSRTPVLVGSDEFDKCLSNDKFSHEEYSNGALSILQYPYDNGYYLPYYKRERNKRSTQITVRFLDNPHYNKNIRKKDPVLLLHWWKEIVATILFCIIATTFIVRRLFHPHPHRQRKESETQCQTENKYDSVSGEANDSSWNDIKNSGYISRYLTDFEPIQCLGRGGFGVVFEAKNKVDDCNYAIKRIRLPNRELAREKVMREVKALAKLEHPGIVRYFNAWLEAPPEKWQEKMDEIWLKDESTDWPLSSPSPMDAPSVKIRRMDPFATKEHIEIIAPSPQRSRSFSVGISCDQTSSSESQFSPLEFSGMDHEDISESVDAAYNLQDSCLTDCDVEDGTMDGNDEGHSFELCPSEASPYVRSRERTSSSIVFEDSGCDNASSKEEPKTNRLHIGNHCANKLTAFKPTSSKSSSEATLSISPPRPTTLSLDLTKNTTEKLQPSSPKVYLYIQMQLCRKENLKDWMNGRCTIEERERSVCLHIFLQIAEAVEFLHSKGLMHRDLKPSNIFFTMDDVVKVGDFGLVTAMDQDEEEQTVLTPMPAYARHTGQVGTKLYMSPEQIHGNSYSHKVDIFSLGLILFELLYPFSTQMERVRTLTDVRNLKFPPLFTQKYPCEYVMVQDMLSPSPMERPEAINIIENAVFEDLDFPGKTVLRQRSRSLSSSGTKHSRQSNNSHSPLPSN
Insulin prom inh: inhibitors of insulin promoter-driven GFP, primary screen, imaging, TRM-6 cells (human fetal islet line), eGFP reporter, cell count. actives 0.9% (n = 130,000). AID 1273, 2008. reporter expression induced with tamoxifen. inhibition, % at 2 µM;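 active means inhibition above the mean plus 3 SD, with well images judged a real hit on visual review, cut at about 60% in these data, passing the limit was not always enough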
Ins promoter up: insulin promoter activators in MIN6 cells, imaging, high-content screening, mouse beta cells; MIN6 insulin promoter-GFP reporter; stronger effect = higher value; z-score at 5 µM; actives 0.3% (n = 190,000); AID 1625, 2009;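 active means z-score above 3 at 5 µM with at least 500 cells counted in the well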
eIF4E 4G PPI: eIF4E–eIF4G protein interaction inhibitors, primary screen, biochemical, uHTS, TR-FRET, eIF4GI fragment. Eukaryotic translation initiation factor 4E (Mus musculus) + Eukaryotic translation …. AID 782, 2007. inhibition, % at 21.7 µM. actives 0.37% (n = 220,000). TR-FRET eIF4E-eIF4GI(517-606) binding, 2 h;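 active means inhibition above about 30%, limit read from the data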;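 further: 0% = full FRET control wells and 100% = background wells lacking eIF4GI fragment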
* marks the source's active call; other numbers are inactive results; i = inactive; x = no result given; + = active, no number.

SMILES | Autophagy mod | PERK inhibitor | Insulin prom inh | Ins promoter up | eIF4E 4G PPI
CCOc1ccc2nc(Cl)c(C3CC(c4ccco4)=NN3S(C)(=O)=O)cc2c1 (centres undefined) | x | 0 | x | -0.39 | -1
O=C(O)C1Nc2c(O)cc(Cl)c([N+](=O)[O-])c2C2C=CCC12 (centres undefined) | i | 1 | 0 | -1.4 | 78*
N#C/C(=C\c1ccc(-c2ccc([N+](=O)[O-])cc2)o1)C(=O)Nc1nc(-c2cccs2)cs1 | x | 0 | x | 0.6 | 31*
Cc1ccc(N(C)S(=O)(=O)c2cccc(C(=O)Oc3ccc4c(C)cc(=O)oc4c3)c2)cc1 | i | 1 | 15 | 0.02 | -8
COCCNC(=O)CN(C(=O)c1ccc(N2CCCC2)nc1)c1ccccc1 | + | 0 | i | -0.09 | -5
O=C(CSc1nnc(NC(=O)Cc2ccccc2)s1)NCc1ccco1 | i | 0 | 5 | 1.1 | 1
Cn1nc(C(F)(F)F)c(-c2ccccc2)c1NC(=O)CCC(=O)O | x | 3.5* | x | x | -1
O=[N+]([O-])c1ccc(-c2ccc(/C=N/Nc3nc(NCc4ccccc4)nc(N4CCOCC4)n3)o2)cc1 | + | 0 | -200 | x | 1
CCCCCCNCc1c(F)cccc1Cl | i | 0 | 9 | 0.29 | -6
O=C(O)CC1NC(=S)N(c2ccccc2)C1=O (centres undefined) | i | 1 | -8 | -0.09 | -1
COc1ccc(C2=NOC(C(=O)Nc3cc(Br)ccc3O)C2)cc1OC (centres undefined) | i | -1 | 74* | 0.68 | 8
Cc1cc(C)nc(N/N=C/C2=C(N3CCOCC3)C(=C\c3ccc(Cl)cc3)/CC2)n1 | i | 0 | 9 | x | 18
O=C(Cn1ncc(Cl)c(Cl)c1=O)N1CCN(S(=O)(=O)c2ccc3ccccc3c2)CC1 | + | 1 | x | -4.4 | -9
CC(C)OC(=O)c1ccc(NC(=O)c2ccccc2)cc1 | + | -1 | -23 | x | 2
O=C(Nc1ccc2c(c1)nc1n2CCSC1)c1ccco1 | + | 0 | x | -0.68 | -17
O=c1c2ccccc2c(/C=N/c2ncn[nH]2)c(O)n1Cc1ccccc1 | i | -2 | 71* | 0.78 | -9
C/C(=N\n1cnnc1)c1ccccc1 | i | 1 | 0 | 0.26 | -2
CCOC(=O)c1cnn(-c2ccccc2)c1-n1cccc1C(=O)C(=O)N(CC)CC | i | 1 | 5 | 0.88 | 0
O=C(Cc1cccs1)Nc1cccc(-c2ccc3nncn3n2)c1 | i | 1 | 23 | -0.93 | -5
CCCCNC(=O)c1ccc(Cn2c(=S)[nH]c3c([nH]c4ccc(OC)cc43)c2=O)cc1 | i | 0 | -70 | -0.46 | 5
COc1ccccc1NC(=O)/C(C#N)=C/C=C/c1ccco1 | + | 1 | -40 | x | -3
O=C(Nc1ccc(Cl)cc1)NN1CC(=O)N(c2cccc(C(F)(F)F)c2)CC1=O | x | -1 | x | -0.55 | 0
Fc1ccc(NC(=S)NNc2ncc(C(F)(F)F)cc2Cl)c(F)c1 | i | -1 | 29 | -3.6 | -6
COc1cc(/C=C(\C#N)C(=O)Nc2cc(C(F)(F)F)ccc2Cl)ccc1OCC(=O)Nc1cccc(C(F)(F)F)c1 | i | 0 | 0 | 0.09 | -28
COc1cc(OC)c(NC(=O)c2ccoc2C)cc1Cl | i | 0 | 71* | 0.38 | 9
SMILES | Autophagy mod | PERK inhibitor | Insulin prom inh | Ins promoter up | eIF4E 4G PPI
O=C(N/N=C/c1ccc(-c2cccc([N+](=O)[O-])c2)o1)c1ccc([N+](=O)[O-])cc1 | i | 1 | x | -0.59 | -2
O=C(c1ccc(-c2ccccc2)cc1)C1CCCN(C(=O)c2ccncc2)C1 (centres undefined) | + | 0 | 20 | -0.16 | 4
Nc1c(C(=O)N2CCCC2)sc2nc(-c3ccccc3)ccc12 | x | 1 | x | -0.11 | 0
O=C(Cn1cnc2cc([N+](=O)[O-])ccc2c1=O)NC1CCS(=O)(=O)C1 (centres undefined) | i | 0 | x | 0.03 | 5
CCN(C(=O)Cn1c(=O)n(-c2cc(OC)c(OC)c(OC)c2)c(=O)c2ccccc21)c1cccc(C)c1 | i | 2 | 0 | x | -3
COc1ccc2oc(=N)c(C(=O)Nc3ccccc3)cc2c1 | i | 2 | 39 | 0.5 | -4
CCOc1ccc(N(CC(=O)NC2CCCC2)C(=O)CSc2nnc(COc3ccccc3)o2)cc1 | i | -2 | 35 | 0.35 | -13
COc1ccccc1CN1C(=O)[C@@H]2C(CC(N)=O)NC3(C(=O)Nc4c3ccc(Cl)c4C)[C@@H]2C1=O (some centres undefined) | i | 0 | 31 | 0.49 | -9
c1ccc(CSCc2nc3ccccc3[nH]2)cc1 | i | 0 | 76* | -0.22 | 5
O=c1cc(-c2ccc(F)cc2)[nH][nH]1 | i | 1 | -15 | 0.33 | -1
O=C(CN1CCOc2ccccc21)NCc1ccc(F)cc1 | i | 0 | 60* | -0.37 | -1
O=C(CSc1nc2ccccc2c(=O)n1CCCN1CCOCC1)N1CCN(c2ccccc2)CC1 | + | 0 | x | -0.37 | -3
Cc1ccc(OCC(=O)Nc2ccc([N+](=O)[O-])cc2)cc1 | i | 0 | 8 | 0.23 | 0
COc1ccc(C(=O)/C=C/Nc2ccc([N+](=O)[O-])cc2C)c(OC)c1 | + | 1 | 22 | -0.61 | -12
Cc1ccc(C=Nc2ccccc2C(=O)Nc2ccccc2)cc1 | i | 0 | 13 | -0.04 | 8
Cc1cc(C)c[n+](-c2nc3ccccc3nc2[N-]S(=O)(=O)c2ccc(Br)s2)c1 | + | 0 | -94 | 0.12 | 1
CN1/C(=C\C=O)C(C)(C)c2ccccc21 | i | 0 | -67 | -2.4 | -2
Cc1ccc(Nc2c(-c3ccc(N4CCOCC4)cc3)nc3ncccn23)c(C)c1 | i | 0 | 76* | -1.3 | 3
Nc1ccccc1-c1n[nH]c(=S)s1 | i | 1 | x | -0.38 | 4
COc1ccc(NC(=O)c2sc3nc(-c4cccnc4)ccc3c2N)cc1 | x | -1 | x | 6* | -18
COc1ccc2cc3c(N)nn(C(=O)c4cccc(F)c4)c3nc2c1 | x | 0 | x | 1.6 | 75*
Cc1cnc(NC(=O)c2cc3c(C)nn(-c4ccccc4)c3s2)s1 | i | 0 | 26 | -0.03 | 1
CCn1cc(C(=O)Nc2ccc(-n3cnnn3)c(OC)c2)c(=O)c2ccc(C)nc21 | i | 0 | x | -1.2 | -40
NC(=O)c1cc(NC(=O)c2cc(Br)c(Br)s2)cc(C(N)=O)c1 | i | 1 | x | -0.82 | -2
CCN(CC)C(=O)Cn1c(=O)c2ccccc2n2c(=S)sc(-c3cccc(C)c3)c12 | + | 1 | x | 1.4 | 1
CC(=O)Nc1ccc(SC(C)C(=O)NC(N)=O)cc1 (centres undefined) | i | 1 | -43 | -0.17 | 5
CCn1c2ccc(OC)cc2c2nc3ccccc3nc21 | i | 0 | 25 | 0.05 | 1

Assay outcomes as filed in PubChem.
